NCOA1 inh = SRC1 coactivator transcriptional activity inhibitors, primary screen, cell-based, luminescence | HEK293 GAL4-SRC1 luciferase reporter | inhibition, % at 3.6 µM | actives 0.12% (n = 360,000);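 active means inhibition above the campaign mean plus 3 SD, with each screening campaign given its own cutoff, cut at about 60% in these data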
GalR3 antag = GalR3 antagonists in HEK293 cells, primary screen, cell-based, fluorescence readout; Galanin receptor type 3 (Homo sapiens), O60755; HEK293 GalR3-CNG cAMP membrane potential fluorescence; galR3 body fused to GalR1 C-terminus; inhibition, % at 3 µM; actives 0.44% (n = 360,000);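 active means inhibition above the screen-wide average plus 3 SD, cut at about 13% in these data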;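 further: forskolin and galanin both at EC90 stimulate the cells; cAMP rise reported by CNG channel membrane potential dye signal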
Target sequence (O60755 1-299 limits assumed): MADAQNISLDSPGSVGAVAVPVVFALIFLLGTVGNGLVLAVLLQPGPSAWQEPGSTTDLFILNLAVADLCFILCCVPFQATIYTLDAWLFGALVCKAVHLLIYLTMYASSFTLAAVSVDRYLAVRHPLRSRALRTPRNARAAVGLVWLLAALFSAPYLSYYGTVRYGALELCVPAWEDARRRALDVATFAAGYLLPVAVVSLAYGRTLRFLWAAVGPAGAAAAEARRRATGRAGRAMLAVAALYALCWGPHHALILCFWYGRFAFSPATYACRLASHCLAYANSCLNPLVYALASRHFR
SRC2 inh = inhibition of GAL4-SRC2 driven luciferase reporter, primary screen, SRC2 inhibitor project, cell-based, luminescence; HEK293 GAL4-SRC2 luciferase reporter; inhibition, % at 9 µM; actives 0.17% (n = 370,000);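 active means inhibition above the mean inhibition of all tested compounds plus 3 SD, set per campaign, cut at about 52% in these data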
LRH-1 inv ag = LRH-1 (NR5A2) inverse agonists, primary screen, cell-based, luminescence, HEK293T, StAR-luciferase reporter; LRH-1 transfected, 24 h; inhibition, % at 3.6 µM; actives 0.13% (n = 360,000); AID 602396, 2012;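 active means inhibition above the mean inhibition of all tested compounds plus 3 SD, cut at about 73% in these data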
NR2F2 inh = NR2F2 transcriptional activity inhibitors, primary screen, cell-based, luciferase reporter, HEK293T, luminescence | AID 686940, 2013 | COUP transcription factor 2 (Homo sapiens), P24468 | inhibition, % at 8.6 µM | HEK293T NGFI-A luciferase reporter | actives 0.7% (n = 370,000);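 active means inhibition above a per-plate cutoff, mean inhibition of test wells between control levels plus 3 SD, cut at about 38% in these data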;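 further: cells cotransfected with COUP-TFII expression vector driving the NGFI-A reporter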
SRC3 inh = SRC3 coactivator transcriptional activity inhibitors, primary screen, cell-based, luminescence; AID 588352, 2011; actives 0.17% (n = 360,000); Nuclear receptor coactivator 3 (Homo sapiens), Q9Y6Q9; inhibition, % at 3.6 µM; HEK293 GAL4-SRC3 luciferase reporter;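 active means inhibition above a per-campaign cutoff, the mean of all compounds plus 3 SD, cut at about 60% in these data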;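 further: higher means less SRC3-driven luciferase light from the GAL4 reporter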
VP16 Luc counter = Gal4-VP16 luciferase reporter inhibitors, counter-screen for COUP-TFII antagonist project, cell-based, luminescence, HEK293; actives 25% (n = 2,500); AID 687007, 2013; inhibition, % at 8.5 µM; shares compounds with NR2F2 inh; in the data active means inhibition above about 13%
COUP-TFII conf = NR2F2 transcriptional activity inhibitors, confirmation, cell-based, luciferase reporter, HEK293, triplicate. shares compounds with NR2F2 inh. HEK293 NGFI-A luciferase reporter, luminescence. inhibition, % at 8.5 µM. actives 45% (n = 2,500). AID 687008, 2013;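 active means mean inhibition over three repeats above a set limit taken from the earlier primary screen, cut at about 38% in these data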
Hits are given with their value; - = inactive; . = not tested or not shown. This is a sample that favours compounds with a hit; in the whole collection about 1.1% have one here.

SMILES | NCOA1 inh | GalR3 antag | SRC2 inh | LRH-1 inv ag | NR2F2 inh | SRC3 inh | VP16 Luc counter | COUP-TFII conf
O=C(c1ccccc1)C1CCN(c2ncnc3sccc23)CC1 | . | . | . | . | 74 | . | - | 62
COc1ccc([C@@]23Oc4cc(OC)cc(OC)c4[C@]2(O)[C@H](O)[C@H](C(=O)N(C)C)[C@H]3c2ccccc2)cc1 | 90.3 | - | 71.9 | 99.5 | 87.1 | 89.5 | 20.3 | 73.9
Cc1cccc(N(C(=O)c2csnn2)C(C(=O)NC2CCCCC2)c2ccncc2)c1 (stereo not drawn) | - | - | - | - | - | - | . | .
NC(=O)c1ccsc1NC(=O)COC(=O)Cc1cccc2ccccc12 | - | 104 | - | - | 53 | - | - | 39
Cc1noc(C)c1COC(=O)c1cc(S(=O)(=O)N2CCOCC2)ccc1F | - | - | - | - | - | - | . | .
Nc1nc(Cl)cc(NCCc2ccc(O)cc2)n1 | - | - | - | - | - | - | . | .
O=C(CN1C(=O)CSc2ccc(S(=O)(=O)N3CCOCC3)cc21)NCc1c(F)cccc1Cl | - | - | - | - | - | - | . | .
COc1ccc(C(=O)Nc2ccc(N3CCOCC3)cc2)cc1S(=O)(=O)N1CCOCC1 | - | - | - | - | - | - | . | .
CC1(C)N=C(N)N=C(N)N1c1ccc(Oc2ccc(Cl)cc2)c(Cl)c1 | - | - | - | - | 69 | - | 16 | 65
O=C(Nc1ccc(Oc2cccnc2)cc1)C1CCN(Cc2cc(Cl)ccc2O)CC1 | - | - | - | - | 62 | - | - | 48
O=C(CCN1C(=O)S/C(=C\c2ccccc2)C1=O)N1CCCCC1 | - | - | - | - | - | - | . | .
Cc1nn(C(C)C)c(C)c1CN1CCCC(C(=O)c2cccc(OC(C)C)c2)C1 (stereo not drawn) | - | - | - | - | 37 | - | - | -
CC(=O)c1cccc(NC(=O)N2CC(C)OC(C)C2)c1 (stereo not drawn) | - | - | - | - | - | - | . | .
CCCCCn1c2c(c(=N)c3ccccc31)CCC2 | - | - | - | - | 66 | - | 14 | 54
CC1=C(CO)C(=O)OC([C@@H](C)C2CC[C@H]3C4C[C@H]5O[C@]56[C@@H](O)C=CC(=O)[C@]6(C)C4CC[C@]23C)C1 (stereo partly drawn) | - | - | 68.4 | - | 43.7 | - | 49.1 | 41.0
O=S(=O)(NC1CCCC1)c1ccc(S(=O)(=O)N2CCc3ccccc32)cc1 | - | - | - | - | 40 | - | - | -
CCc1ccc(/C=C2\SC(=S)N(CCCC(=O)NCCCN3CCOCC3)C2=O)cc1 | - | - | 89.3 | - | 83.7 | - | 68.5 | 59.1
Clc1ccc(C[n+]2cc(-c3ccccc3)n3c2CCCCC3)c(Cl)c1 | - | - | - | - | 42 | - | - | -
Cc1cccc(N2CCN(S(=O)(=O)c3c(C)[nH]c(C)c3C(=O)N3CCCC3)CC2)c1C | - | - | - | - | - | - | . | .
CCOc1ccc(/C=C2\SC(=S)N(CCCC(=O)NCCCN3CCOCC3)C2=O)cc1 | - | - | 83.5 | - | 68.6 | - | 26.6 | -
Cc1cc(N)n2ncc(-c3ccc(F)cc3)c2n1 | - | - | - | - | - | - | . | .
Cc1nc(C)c(-c2ccc(SCC(=O)Nc3cccc(Cl)c3)nn2)s1 | - | - | - | - | 53 | - | - | -
COc1ccc(NC(=O)Cn2c(C)cc(=O)c3ccccc32)cc1 | - | - | - | - | 55 | - | - | -
CCC(=O)N1CCCc2cc(S(=O)(=O)N3CCN(c4ccccc4F)CC3)ccc21 | - | . | - | - | 50.0 | - | - | -
CC(=NNc1ccc2ccccc2n1)c1ccccn1 | . | - | - | . | 59 | . | 34 | 74
SMILES | NCOA1 inh | GalR3 antag | SRC2 inh | LRH-1 inv ag | NR2F2 inh | SRC3 inh | VP16 Luc counter | COUP-TFII conf
S=c1[nH]nc(-c2cc(-c3ccsc3)n[nH]2)n1-c1cccc2ccccc12 | - | - | - | - | - | - | . | .
COc1ccc(N2CCOCC2)c(NC(=O)c2cccc3ccccc23)c1 | - | - | - | - | - | - | . | .
CC(C)(C)OC(=O)CNC(=O)c1nc[nH]c1C(=O)NCc1ccc(CNC(=O)OC(C)(C)C)cc1 | - | - | - | - | - | - | . | .
Cc1sc2ncnc(NCC(O)c3ccc([N+](=O)[O-])cc3)c2c1C (stereo not drawn) | - | - | - | - | 62.5 | - | - | 50.0
Cc1ccc(S(=O)C(c2ccccc2)c2ccccc2)cc1 (stereo not drawn) | - | - | - | - | - | - | . | .
CN1C(=O)c2cccc(NC(=O)C3CCCCC3)c2C1=O | - | - | - | - | - | - | . | .
COc1ccc(OCC(=O)N2CCN(c3nnc(-c4ccc(C)cc4)c4ccccc34)CC2)cc1 | - | - | - | - | 38 | - | - | -
COc1ccccc1CNc1nc2cc(-c3ccc(OC)c(OC)c3)sc2c(=O)n1C | - | - | - | - | 41 | - | - | -
O=C(Nc1cccc(O)c1)c1cc(-c2ccccc2Cl)on1 | - | - | - | - | 60 | - | - | -
O=C1CC(c2ccc3c(c2)OCCO3)Oc2ccccc21 (stereo not drawn) | - | - | - | - | - | - | . | .
CC(NC(=O)CCc1nnc(-c2ccc(-c3ccccc3)cc2)o1)c1nccs1 (stereo not drawn) | - | - | 66.7 | - | 48.3 | - | - | -
CC(C)CCNC(=O)COc1ccc(N(C)S(=O)(=O)c2ccc(F)cc2)cc1 | - | - | - | - | - | - | . | .
CCC(=O)N(C1=C(NC(C)C)C(=O)c2ccccc2C1=O)C(C)C | - | - | - | - | - | - | . | .
Cc1cc(=O)oc2cc(OCC(=O)OCC(=O)Nc3ccccc3Br)ccc12 | - | - | - | - | 55 | - | - | -
Cc1ccc(-c2csc3ncnc(N4CCN(S(=O)(=O)c5ccc(C#N)cc5)CC4)c23)cc1 | - | - | - | - | - | - | . | .
CCOC(=O)[C@@]12CCCC=C1N(CCc1ccc(Cl)cc1)C(=O)[C@H]2CC(=O)N1CCSCC1 | . | . | - | . | - | . | . | .
COC(=O)C1CN(Cc2cn(Cc3ccc(Cl)cc3)nn2)CCS(=O)(=O)N1Cc1ccc(Cl)cc1 (stereo not drawn) | . | . | - | . | 38 | . | - | -
COc1cc(SC)ccc1C(=O)Nc1nc2ccccc2[nH]1 | 93 | - | 95 | 93 | 100 | 92 | 96 | 108
COc1ccc(C(=O)Nc2nc3ccccc3[nH]2)cc1 | - | - | - | - | - | - | . | .

Source: PubChem BioAssay (The Scripps Research Institute Molecular Screening Center)
